Experimental data from ChEMBL document CHEMBL3988442, “University of Dundee, Small-Polar-MMV Screening Library” (2021).
For some assays here: Entries with a potency or affinity are not part of this list.

Key:
Set-up in all cases: scale not given: direction of the effect not stated beside the values
[1] = target: Protein translocase subunit SecA (Escherichia coli (strain K12)) (UniProt P10408); experiment: Assay to Identify E. coli SecA ATPase Inhibitors; assay type: functional; conditions: 30 µM
[2] = target: T1, Ubiquitin-activating enzyme e1, putative (Leishmania donovani (strain BPK282A1)) (UniProt E9BSI1); experiment: Leishmania donovani Ubiquitin Activating Enzyme (LdE1); assay type: functional; conditions: 30 µM
T1 sequence (whole entry): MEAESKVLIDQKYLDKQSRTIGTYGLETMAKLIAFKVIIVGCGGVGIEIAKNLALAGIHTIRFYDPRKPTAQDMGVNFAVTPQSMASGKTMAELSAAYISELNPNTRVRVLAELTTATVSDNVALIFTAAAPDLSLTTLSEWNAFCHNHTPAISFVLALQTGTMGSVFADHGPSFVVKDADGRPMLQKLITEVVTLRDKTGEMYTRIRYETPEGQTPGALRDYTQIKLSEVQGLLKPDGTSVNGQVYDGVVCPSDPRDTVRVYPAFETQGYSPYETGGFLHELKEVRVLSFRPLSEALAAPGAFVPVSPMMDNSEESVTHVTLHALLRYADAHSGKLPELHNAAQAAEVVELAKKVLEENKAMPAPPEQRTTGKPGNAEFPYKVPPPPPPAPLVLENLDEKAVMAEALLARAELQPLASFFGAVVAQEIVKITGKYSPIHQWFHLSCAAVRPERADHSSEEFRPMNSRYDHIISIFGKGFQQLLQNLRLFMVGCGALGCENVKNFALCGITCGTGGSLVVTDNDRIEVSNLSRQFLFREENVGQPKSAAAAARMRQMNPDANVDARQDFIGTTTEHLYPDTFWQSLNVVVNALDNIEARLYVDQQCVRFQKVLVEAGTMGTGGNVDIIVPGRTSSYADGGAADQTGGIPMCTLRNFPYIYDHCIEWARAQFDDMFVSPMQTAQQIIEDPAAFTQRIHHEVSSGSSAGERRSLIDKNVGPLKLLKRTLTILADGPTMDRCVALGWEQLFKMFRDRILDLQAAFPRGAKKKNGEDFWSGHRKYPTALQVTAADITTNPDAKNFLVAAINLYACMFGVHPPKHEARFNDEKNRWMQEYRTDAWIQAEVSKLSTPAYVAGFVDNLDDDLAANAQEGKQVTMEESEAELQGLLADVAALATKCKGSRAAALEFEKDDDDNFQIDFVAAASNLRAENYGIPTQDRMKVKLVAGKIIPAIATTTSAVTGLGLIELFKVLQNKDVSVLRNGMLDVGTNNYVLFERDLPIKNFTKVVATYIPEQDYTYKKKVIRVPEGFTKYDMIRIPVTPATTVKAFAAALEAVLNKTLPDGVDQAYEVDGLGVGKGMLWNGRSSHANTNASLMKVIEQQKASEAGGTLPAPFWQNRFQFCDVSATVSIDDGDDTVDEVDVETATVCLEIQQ

[3] = target: AMP-activated protein kinase, AMPK (Homo sapiens) (UniProt P54646+O43741+P54619+Q9UGJ0+Q9Y478+Q13131+Q9UGI9); experiment: AMP-dependent Kinase enzyme assay. An in vitro enzyme assay that detects ADP turnover that is directly proportional to AMPK activity. This uses naive AMPK that is activated during the assay with MK-8722; assay type: functional; conditions: 30 µM
[4] = target: Sialic acid-binding Ig-like lectin 9 (Homo sapiens) (UniProt Q9Y336); experiment: Hs-Siglec9 ALPHAscreen SOP 20170721; conditions: 10 µM
[5] = test system: Trypanosoma cruzi; experiment: Trypanosoma cruzi phosphomannomutase and mannose-1-phosphate guanylyltransferase assay; assay type: functional; conditions: 10 µM
[6] = target: T2, Arginase-2, mitochondrial (Homo sapiens) (UniProt P78540); experiment: in vitro enzyme assay to detect the production of urea directly proportional to the activity of Arginase II; assay type: functional; conditions: 33.3 µM; note: in the data most compounds retested in dose-response had high values
T2 sequence (whole entry): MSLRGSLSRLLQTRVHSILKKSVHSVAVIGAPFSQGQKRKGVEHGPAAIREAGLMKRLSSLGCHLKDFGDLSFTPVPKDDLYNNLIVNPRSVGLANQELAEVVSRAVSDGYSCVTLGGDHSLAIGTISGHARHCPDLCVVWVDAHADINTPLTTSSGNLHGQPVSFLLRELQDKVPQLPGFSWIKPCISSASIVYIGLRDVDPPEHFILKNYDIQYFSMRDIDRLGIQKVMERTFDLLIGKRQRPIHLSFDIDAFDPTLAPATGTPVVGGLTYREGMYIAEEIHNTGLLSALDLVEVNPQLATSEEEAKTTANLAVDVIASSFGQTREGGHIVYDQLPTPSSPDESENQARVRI

[7] = target: T3, Proteasome subunit beta (Trypanosoma cruzi) (UniProt O96673); experiment: Trypanosoma cruzi proteasome chymotrypsin-like activity (TcProtChymo) assay.; note: in the data most compounds retested in dose-response had high values; assay type: functional; conditions: 9.37 µM
T3 sequence (whole entry): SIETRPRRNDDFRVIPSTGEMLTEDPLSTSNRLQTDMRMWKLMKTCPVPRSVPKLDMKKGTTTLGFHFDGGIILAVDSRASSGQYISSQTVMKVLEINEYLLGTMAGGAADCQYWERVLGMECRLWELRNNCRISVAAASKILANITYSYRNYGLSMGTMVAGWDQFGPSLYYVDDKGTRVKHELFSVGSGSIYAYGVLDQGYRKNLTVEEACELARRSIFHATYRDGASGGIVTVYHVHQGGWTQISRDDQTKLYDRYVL

[8] = species on record: Homo sapiens; experiment: To identify inhibition of the IFN signalling (Jak-Stat) pathway via expression of an eGFP reporter gene under the control of an IFN-stimulated response element (ISRE) containing MxA promoter.; assay type: functional; conditions: 30 µM
[9] = target: T4, Tyrosyl-tRNA synthetase, putative (Trypanosoma cruzi (strain CL Brener)) (UniProt Q4DSP6); experiment: Trypanosoma cruzi tyrosyl tRNA synthetase (TcYRS) _High Tyrosine SOP; assay type: functional; conditions: 30 µM; note: in the data most compounds retested in dose-response had high values
T4 sequence (whole entry): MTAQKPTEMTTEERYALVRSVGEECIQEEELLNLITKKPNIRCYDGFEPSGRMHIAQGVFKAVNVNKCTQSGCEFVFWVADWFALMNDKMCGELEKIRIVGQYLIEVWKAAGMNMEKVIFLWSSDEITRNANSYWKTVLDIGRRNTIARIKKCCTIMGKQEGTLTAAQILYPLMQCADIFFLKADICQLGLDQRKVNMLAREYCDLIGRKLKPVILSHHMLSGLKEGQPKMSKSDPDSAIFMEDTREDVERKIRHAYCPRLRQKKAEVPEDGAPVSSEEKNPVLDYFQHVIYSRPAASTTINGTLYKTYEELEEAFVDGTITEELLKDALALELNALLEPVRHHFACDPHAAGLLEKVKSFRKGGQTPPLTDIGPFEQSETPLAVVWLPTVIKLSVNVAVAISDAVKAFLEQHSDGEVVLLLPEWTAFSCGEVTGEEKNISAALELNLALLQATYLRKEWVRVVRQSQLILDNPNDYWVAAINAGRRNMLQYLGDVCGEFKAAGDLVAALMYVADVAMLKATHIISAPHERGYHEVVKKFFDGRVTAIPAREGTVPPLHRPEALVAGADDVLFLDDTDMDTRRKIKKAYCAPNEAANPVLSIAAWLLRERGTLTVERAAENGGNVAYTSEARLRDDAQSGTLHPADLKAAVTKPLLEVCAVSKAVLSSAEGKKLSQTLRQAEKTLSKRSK

[10] = target: T4, Tyrosyl-tRNA synthetase, putative (Trypanosoma cruzi (strain CL Brener)); experiment: Trypanosoma cruzi tyrosyl tRNA synthetase (TcYRS) SOP; assay type: functional; conditions: 30 µM
[11] = target: Chromo domain-containing protein 1 (Saccharomyces cerevisiae (strain ATCC 204508 / S288c) (Baker's yeast)) (UniProt P32657); experiment: ScCHD-1 Enzyme Inhibition Assay; assay type: functional; conditions: 30 µM; note: in the data most compounds retested in dose-response had high values
Chain of Chromo domain-containing protein 1 (Saccharomyces cerevisiae (strain ATCC 204508 / S288c) (Baker's yeast)) (P32657 whole entry, the tested form may be a part): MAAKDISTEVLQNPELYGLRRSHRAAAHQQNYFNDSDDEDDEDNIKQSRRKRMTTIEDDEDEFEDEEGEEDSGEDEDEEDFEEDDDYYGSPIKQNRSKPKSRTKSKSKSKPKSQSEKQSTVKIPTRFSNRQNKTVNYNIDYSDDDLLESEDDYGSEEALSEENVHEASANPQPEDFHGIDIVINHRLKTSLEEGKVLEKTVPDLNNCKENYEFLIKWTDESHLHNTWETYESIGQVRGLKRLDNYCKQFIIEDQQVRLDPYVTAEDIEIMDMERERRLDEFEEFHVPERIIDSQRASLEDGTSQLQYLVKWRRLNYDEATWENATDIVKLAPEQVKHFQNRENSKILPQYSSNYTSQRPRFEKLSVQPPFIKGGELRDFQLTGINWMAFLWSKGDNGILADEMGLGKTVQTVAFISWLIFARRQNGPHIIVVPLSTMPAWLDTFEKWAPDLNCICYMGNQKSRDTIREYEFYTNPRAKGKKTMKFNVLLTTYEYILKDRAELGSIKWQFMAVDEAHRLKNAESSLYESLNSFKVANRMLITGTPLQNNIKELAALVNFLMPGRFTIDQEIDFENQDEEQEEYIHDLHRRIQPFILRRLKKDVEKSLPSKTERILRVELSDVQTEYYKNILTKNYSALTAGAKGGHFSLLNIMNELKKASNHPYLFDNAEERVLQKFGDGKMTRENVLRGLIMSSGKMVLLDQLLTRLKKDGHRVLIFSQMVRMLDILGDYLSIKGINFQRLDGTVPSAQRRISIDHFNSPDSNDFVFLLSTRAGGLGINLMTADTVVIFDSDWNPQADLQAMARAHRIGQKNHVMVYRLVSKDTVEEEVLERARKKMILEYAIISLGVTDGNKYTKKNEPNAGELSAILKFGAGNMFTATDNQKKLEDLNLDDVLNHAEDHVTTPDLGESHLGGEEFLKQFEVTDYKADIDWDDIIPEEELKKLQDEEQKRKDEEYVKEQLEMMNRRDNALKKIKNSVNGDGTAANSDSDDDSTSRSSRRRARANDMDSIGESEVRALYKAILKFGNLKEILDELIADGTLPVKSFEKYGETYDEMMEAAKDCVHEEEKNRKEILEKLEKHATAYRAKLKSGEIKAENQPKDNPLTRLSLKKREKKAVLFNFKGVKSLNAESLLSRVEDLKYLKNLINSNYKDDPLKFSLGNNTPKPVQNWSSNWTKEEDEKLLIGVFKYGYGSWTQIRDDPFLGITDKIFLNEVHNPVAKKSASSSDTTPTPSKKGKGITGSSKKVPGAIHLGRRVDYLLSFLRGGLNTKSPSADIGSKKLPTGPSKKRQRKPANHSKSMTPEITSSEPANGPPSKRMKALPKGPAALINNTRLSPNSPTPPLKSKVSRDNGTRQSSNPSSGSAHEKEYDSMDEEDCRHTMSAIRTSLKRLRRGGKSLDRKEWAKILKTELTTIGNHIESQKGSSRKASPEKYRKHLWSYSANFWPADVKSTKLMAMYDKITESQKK

Chain of Protein translocase subunit SecA (Escherichia coli (strain K12)) (P10408 whole entry): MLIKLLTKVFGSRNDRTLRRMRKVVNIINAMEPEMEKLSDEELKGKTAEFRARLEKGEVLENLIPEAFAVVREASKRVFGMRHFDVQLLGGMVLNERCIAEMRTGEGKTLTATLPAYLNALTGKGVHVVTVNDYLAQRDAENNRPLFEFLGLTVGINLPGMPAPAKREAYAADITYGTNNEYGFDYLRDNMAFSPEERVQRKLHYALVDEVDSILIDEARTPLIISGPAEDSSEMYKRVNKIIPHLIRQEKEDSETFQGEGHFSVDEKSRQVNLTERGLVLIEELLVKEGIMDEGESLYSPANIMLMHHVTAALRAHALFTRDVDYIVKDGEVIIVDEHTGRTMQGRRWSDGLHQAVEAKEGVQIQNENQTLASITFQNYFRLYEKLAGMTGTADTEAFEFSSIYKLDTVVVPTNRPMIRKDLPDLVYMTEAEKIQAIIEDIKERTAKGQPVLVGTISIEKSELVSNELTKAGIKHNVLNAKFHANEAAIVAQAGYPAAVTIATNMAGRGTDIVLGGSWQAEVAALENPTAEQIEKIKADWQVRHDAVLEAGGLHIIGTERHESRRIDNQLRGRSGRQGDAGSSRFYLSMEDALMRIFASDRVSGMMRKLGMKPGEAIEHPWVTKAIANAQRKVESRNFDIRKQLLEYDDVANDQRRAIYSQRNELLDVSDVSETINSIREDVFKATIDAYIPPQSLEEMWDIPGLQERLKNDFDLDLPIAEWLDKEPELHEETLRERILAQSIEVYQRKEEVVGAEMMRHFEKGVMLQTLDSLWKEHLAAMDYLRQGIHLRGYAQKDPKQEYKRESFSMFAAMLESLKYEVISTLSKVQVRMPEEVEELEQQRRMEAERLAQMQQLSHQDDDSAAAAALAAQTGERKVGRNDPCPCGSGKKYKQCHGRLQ
Chain of Sialic acid-binding Ig-like lectin 9 (Homo sapiens) (Q9Y336 whole entry): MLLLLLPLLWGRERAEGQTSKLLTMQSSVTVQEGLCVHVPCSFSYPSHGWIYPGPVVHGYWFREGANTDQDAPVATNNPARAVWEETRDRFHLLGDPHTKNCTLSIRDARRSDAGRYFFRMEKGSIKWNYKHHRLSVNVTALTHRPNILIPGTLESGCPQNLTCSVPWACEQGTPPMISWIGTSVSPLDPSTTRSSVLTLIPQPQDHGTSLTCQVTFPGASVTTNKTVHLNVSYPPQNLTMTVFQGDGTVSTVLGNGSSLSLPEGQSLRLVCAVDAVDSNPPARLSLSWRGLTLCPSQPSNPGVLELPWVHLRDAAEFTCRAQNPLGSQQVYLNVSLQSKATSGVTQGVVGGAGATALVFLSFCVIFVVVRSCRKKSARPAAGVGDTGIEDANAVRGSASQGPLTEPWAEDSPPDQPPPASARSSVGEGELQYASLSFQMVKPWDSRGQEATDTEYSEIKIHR

SMILES	Percent Effect [1]	Percent Effect [2]	Percent Effect [3]	Percent Effect [4]	Percent Effect [5]	Percent Effect [6]	Percent Effect [7]	Percent Effect [8]	Percent Effect [9]	Percent Effect [10]	Percent Effect [11]
CCCOCCN1CCC2(CC1)CC(c1ccccc1)C(=O)N2C (configuration not stated)	6.56%	5.33%	-0.289%	-1.03%	-9.45%	-4.69%	18.8%	48.6%	-2.73%	1.24%	-5.61%
CSCCCN1CC[C@@H](NC(=O)c2cnccn2)[C@H](O)C1	-3.48%	5.41%	-0.599%	6.12%	3.09%	-1.43%	11.6%	5.1%	8.99%	19.5%	1.39%
CC(C)c1nn(C)c(N(C)C)c1CNCc1ccccc1CN(C)C	-0.693%	10.5%	-8.08%	13%	1.13%	-5.36%	7.85%	-8.54%	0.49%	7.32%	-12.6%
CNC(=O)C1CCN(C(=O)c2ccn(-c3ccc(F)cc3)n2)CC1	-3.93%	16.2%	1.73%	1.5%	-1.21%	2.77%	7.54%	8.4%	10.9%	23.2%	-0.908%
CC(C)c1nc(CN(C)CC2CCN(CCO)CC2)no1	-2.78%	0%	-3.56%	0.371%	-1.35%	2.86%	1.9%	1.02%	2.65%	9.76%	-3.71%
O=C(Cc1ccsc1)N1CCC(n2nc(-c3ccco3)ccc2=O)CC1	-7.59%	6.76%	16.2%	33.6%	-2.17%	-4.41%	13.9%	-0.185%	9.68%	6.49%	-13.4%
Cc1nc(CSCCC(=O)NCc2cccnc2N(C)C)cs1	-0.871%	20.2%	-1.17%	-7.06%	5.38%	4.56%	7.45%	5.3%	6.4%	24.1%	-7.54%
CCc1ccc(C(=O)Nc2ccc(CC3CC(=O)NC3=O)cc2)cc1 (configuration not stated)	-1.66%	8.22%	15.3%	3.15%	1.76%	5.46%	11.9%	11.7%	2.15%	12.5%	-6.28%
Cc1cc(C(=O)N2C[C@@H]3COC[C@]3(COCc3cccnc3)C2)no1	-2.45%	33.8%	4.4%	-2.26%	-3.45%	3.23%	7.31%	4.17%	-2.12%	8.97%	-5.95%
CC(CNC(=O)c1cccnc1Oc1cccnc1)N(C)C (configuration not stated)	-0.805%	18.9%	-3.66%	10.5%	6.56%	10%	12.9%	4.67%	4.76%	17.1%	-1.51%
CC(C)c1nccn1C1CCCN(C(=O)c2ccnc(N(C)C)c2)C1 (configuration not stated)	-2.97%	-7.79%	-1.67%	-1.25%	0.0979%	1.47%	10.6%	18.4%	1.91%	-11.8%	-18.1%
CCn1nc(C)c2nc(C(C)C)nc(NCCCO)c21	-2.47%	12%	4.47%	13.2%	1.97%	0.176%	12.6%	33.7%	4.23%	12.8%	-6.99%
CN1CC(=O)N(c2cnn(C)c2)CC12CCN(Cc1nccn1C)C2 (configuration not stated)	-0.706%	8.22%	4.05%	7.48%	-4.17%	-0.399%	10.2%	6.84%	4.17%	6.17%	-4.89%
Cc1cc(C)n(CCC(=O)N2CCC(c3nc(C(C)C)no3)CC2)n1	-2.78%	20.8%	4.41%	11.6%	5.8%	-40%	16.5%	-3.55%	6.45%	18.5%	-7.45%
COCCn1c2c(ccc1=O)CC(NS(C)(=O)=O)CC2 (configuration not stated)	-3.49%	13.3%	-2.12%	-9.48%	-7.68%	-1.63%	-1.15%	10.7%	0%	3.85%	-4.29%
CCC(C)(NCC(=O)N(c1ccccc1)C(C)C)c1nc(C)cs1 (configuration not stated)	1.71%	8.11%	-12.9%	3.16%	1.27%	7.2%	7.3%	-1.37%	4.3%	13.6%	-8.52%
CC(C)COCC(NC(=O)c1cc[nH]n1)c1ccco1 (configuration not stated)	-5.65%	24.3%	-9.5%	15.5%	1.79%	-13.6%	5.59%	19.5%	4.43%	18.5%	-12.3%
COC(=O)c1cc(C(=O)N2CCOCC2(C)C)n(-c2ccccc2)n1	-2.65%	7.89%	4.52%	4.64%	6.2%	-6.13%	0%	-3.57%	4.41%	17.1%	-9.02%
CC(C)c1n[nH]c(C2CN(C(=O)C3=COCC3)CCO2)n1 (configuration not stated)	-3.67%	2.63%	1.65%	11.9%	0.0934%	5.4%	-5.33%	-8.69%	2.46%	3.7%	10.5%
Cc1cc(=O)n2ncnc2n1CC(O)c1cc(F)ccc1F (configuration not stated)	-4.1%	18.4%	1.21%	-4.45%	5.55%	1.18%	15.6%	6.3%	5.32%	20.8%	-3.49%
Cc1nn(C)c(C)c1C1CCCN1C(=O)CCCn1cccn1 (configuration not stated)	0.0877%	0%	3.67%	-4.76%	-6.07%	10.1%	-2.45%	9.1%	0.493%	-6.17%	1.61%
COC(=O)c1ccc2ccn(CC3CCNC3)c(=O)c2c1 (configuration not stated)	-1.56%	24.7%	-24.1%	16.4%	4.31%	2.27%	21.8%	6.65%	6.45%	20%	-5.95%
